Data published in PubChem BioAssay AID2289 (National Center for Advancing Translational Sciences (NCATS), 2010).
Hit rate of the full screen: of about 340,000 compounds, about 3,300 (0.97%) were called active. Inconclusive results (about 9%) are left out. Calls follow the shape of the dose curve; as a rule, active = well fitted inhibition curve with a large enough effect; inconclusive = small, poorly fitted or top-dose-only effect, or effect the other way; inactive = flat fitted curve, though single readings scatter. The list shows a part of the results.

assay: qHTS Assay for Modulators of miRNAs and/or Inhibitors of miR-21; conditions: HeLa miR-21-FLuc reporter, luciferase luminescence, 48 h; actives lower the signal; also: nearly all actives have a fitted effect of over 55% in size
Method in brief: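 Using DMEM plus 10% FBS, HeLa miR-21-FLuc cells are incubated with test compounds (final up to about 40uM) for 48 hours; firefly luciferase signal is then imaged following reagent-mediated lysis.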
Potency is read from the fitted curve at half-maximal effect.

| SMILES | Potency |
| --- | --- |
| CCOC(=O)c1cc(C(=O)Nc2ccc(C)c(F)c2)nn1C | 4.65 µM (active) |
| COc1cccc(-c2cc(C(=O)NC3CCCCC3)no2)c1 | 2.07 µM (active) |
| O=C(NC1CCCC1)c1cc(-c2ccccc2)on1 | 2.93 µM (active) |
| O=C(COc1ccc2c(c1)OCO2)Nc1ccc(Cl)cn1 | 2.07 µM (active) |
| CC(=O)Nc1ccc(/C=N/NC(=O)c2cccs2)cc1 | 5.85 µM (active) |
| C=CCSc1nnc(-c2ccc([N+](=O)[O-])cc2)o1 | 6.56 µM (active) |
| O=C(N/N=C/c1ccc2c(c1)OCO2)c1cccs1 | 1.65 µM (active) |
| Cc1ccc(/C=N/NC(=O)c2ccoc2C)o1 | 16.5 µM (active) |
| CCCn1c(C)cc(/C=C(\C#N)C(=O)OCC(=O)Nc2cc(OC)c(OC)c(OC)c2)c1C | 16.5 µM (active) |
| Cc1nnc(SCc2ccccc2Cl)c2cc3occc3n12 | 11.7 µM (active) |
| C/C(=N/NC(=O)c1ccoc1C)c1ccc(NC(=O)C2CCCC2)cc1 | 1.31 µM (active) |
| COc1ccccc1NC(=O)COc1ccc(CO)cc1Cl | 5.85 µM (active) |
| CSc1ccc(/C=N/NC(=O)c2cccs2)cc1 | 1.31 µM (active) |
| O=C(Nc1ccc(SC(F)(F)F)cc1)c1ccccn1 | 0.369 µM (active) |
| O=C(N/N=C\C=C\c1ccco1)c1cc(-c2ccc3ccccc3c2)n[nH]1 | 4.14 µM (active) |
| COC1=C/C(=C/c2c(O)c(C#N)c3ccccn23)C=CC1=O | 11.7 µM (active) |
| O=C(CCN1C(=O)S/C(=C\C=C\c2ccccc2)C1=O)Nc1ccc(O)cc1 | 9.27 µM (active) |
| O=C(NCC1CCCO1)c1cc(-c2ccccc2)on1 (stereo not given) | 7.36 µM (active) |
| O=C(COc1ccc2c(c1)OCO2)Nc1cccc(F)c1 | 8.26 µM (active) |
| CCOc1ccccc1NC(=O)CN1C(=O)CC(c2ccc(C)c(C)c2)=Nc2ccccc21 | 8.26 µM (active) |
| CCOC(=O)c1c(C)nc(-c2ccccc2)nc1N | 4.65 µM (active) |
| Cc1ccc(/C=N/N=C/c2ccc(C)s2)s1 | 0.927 µM (active) |
| Cc1cccc(-c2noc(-c3ccc(Cl)cc3[N+](=O)[O-])n2)c1 | 1.17 µM (active) |
| Clc1ccc(-c2nc3ccncc3[nH]2)cc1 | 7.36 µM (active) |
| COc1ccc(-c2nc(-c3ccncc3)no2)cc1OC | 4.65 µM (active) |
| CC(=O)C(C)Oc1ccc2c3c(c(=O)oc2c1C)CCCC3 (stereo not given) | 16.5 µM (active) |
| Nc1ccc2nc(-c3ccc(Cl)cc3)[nH]c2c1 | 6.56 µM (active) |

| SMILES | Potency |
| --- | --- |
| COc1ccc(NC(=S)Nc2ncccc2C)cc1OC | 5.21 µM (active) |
| CCC(C(=O)N1CCN(c2cccc(C)c2C)CC1)n1nc(C)c2sc3ccccc3c2c1=O (stereo not given) | 8.26 µM (active) |
| CC(C)(C)c1ccc(C(=O)Nc2ccccc2Cl)cc1 | 0.826 µM (active) |
| CC(=O)COc1ccc2c3c(c(=O)oc2c1C)CCCCC3 | 3.29 µM (active) |
| Cc1ccccc1-n1c(C)cc(/C=N/Nc2ccc([N+](=O)[O-])cn2)c1C | 3.69 µM (active) |
| O=C(/C(C=Nc1ccc(F)cc1)=C(/O)c1ccco1)C(F)(F)F | 4.14 µM (active) |
| CC1Cc2ccccc2N1C(=O)COc1ccc2c(c1)OCO2 (stereo not given) | 11.7 µM (active) |
| COc1ccc(CNC(=O)CN2C(=O)CC(c3ccc(C)c(C)c3)=Nc3ccccc32)cc1 | 11.7 µM (active) |
| COc1ccc(-c2noc(-c3ccco3)n2)cc1OC | 1.65 µM (active) |
| C/C(=N\N=C\c1ccc(N(C)C)cc1)c1cccc([N+](=O)[O-])c1 | 13.1 µM (active) |
| Nc1cc([N+](=O)[O-])cc2oc(-c3ccccc3)cc12 | 14.7 µM (active) |
| CC(=O)N1N=C(c2ccc(C)cc2)CC1c1ccc2c(c1)OCO2 (stereo not given) | 7.36 µM (active) |
| O=[N+]([O-])c1cccnc1NCCc1ccccc1 | 5.21 µM (active) |
| CCOC(=O)CCSc1nc(C)c2cc(C)ccc2n1 | 10.4 µM (active) |
| COc1ccccc1Nc1ccc(Nc2ccccc2OC)nn1 | 7.36 µM (active) |
| CS(=O)(=O)N1N=C(c2ccc(Br)cc2)CC1c1ccc2c(c1)OCO2 (stereo not given) | 0.927 µM (active) |
| C/C(=N/NC(=O)c1ccccc1)c1ccc(NC(=O)C(F)(F)F)cc1 | 4.65 µM (active) |
| COc1cc(/C=N/NC(=O)c2cccs2)ccc1O | 10.4 µM (active) |
| COc1ccc2cc(-c3ccccc3)ncc2c1 | 0.369 µM (active) |
| O=[N+]([O-])c1ccc(Cc2nnc(-c3ccc(F)cc3)o2)cc1 | 0.826 µM (active) |
| C/C(=N/NC(=O)c1ccoc1C)c1cccc(NC(=O)C(F)(F)F)c1 | 1.65 µM (active) |
| CCOC(=O)c1c(-c2ccccc2)cn2c(C)cc(C)nc12 | 5.85 µM (active) |
| O=C(c1cnn(-c2cccc(F)c2)c1)c1ccccc1O | 3.69 µM (active) |
| Cc1ccc(C(=O)Nc2cccnc2Cl)cc1Cl | 3.69 µM (active) |
| Cc1nc2ccc(NC(=O)c3ccc4ccccc4n3)cc2s1 | 3.69 µM (active) |
| O=C(N/N=C/c1ccncc1)c1cccs1 | 5.21 µM (active) |
| COc1ccccc1NC(=O)COc1ccc2c(c1)OCO2 | 7.36 µM (active) |

| SMILES | Potency |
| --- | --- |
| COc1cccc(-c2cc(C(=O)N3C(C)CCCC3C)no2)c1 (stereo not given) | 3.29 µM (active) |
| CS(=O)(=O)Nc1ccc(C2=NN(S(C)(=O)=O)C(c3ccc4c(c3)OCO4)C2)cc1 (stereo not given) | 4.65 µM (active) |
| COC(=O)c1ccc(CSC2=NCCS2)cc1 | 4.65 µM (active) |
| COc1ccc(-c2nc(-c3cccnc3)no2)cc1 | 0.826 µM (active) |
| Cc1ccc(-c2nnc(CCC(=O)NCC3C4CC5CC(C4)CC3C5)o2)s1 (stereo not given) | 14.7 µM (active) |
| Cc1nc2ccc(NC(=O)c3cccs3)cc2s1 | 3.69 µM (active) |
| c1ccn(-c2ccc(-c3ccn[nH]3)cc2)c1 | 6.56 µM (active) |
| COc1ccc(-c2noc(-c3cccnc3)n2)cc1OC | 6.56 µM (active) |
| Cc1nc2ccc(C(=O)Nc3ccccc3Cl)cc2s1 | 3.69 µM (active) |
| Cc1ccccc1Nc1nc(N)nc(COC(=O)c2ccccc2)n1 | 13.1 µM (active) |
| OC1CCCN(c2c3c(nc4cc(-c5cccc(F)c5)nn24)CCCC3)C1 (stereo not given) | 2.07 µM (active) |
| COc1ccc(-c2nc(-c3cccnc3)no2)cc1OC | 16.5 µM (active) |
| Cc1ccc(OCc2ccc(Br)cc2)c([N+](=O)[O-])n1 | 2.61 µM (active) |
| CC(=O)c1c(C)nc(-c2ccc(Cl)cc2)nc1N | 1.65 µM (active) |
| Fc1ccc(-c2nnc(Cc3ccc(Cl)cc3)o2)cc1 | 10.4 µM (active) |
| N#C/C(=C/c1ccc(O)c(O)c1)c1nc2ccccc2[nH]1 | 3.29 µM (active) |
| COc1ccccc1C(=O)OCc1nc(N)nc(Nc2ccccc2C)n1 | 18.5 µM (active) |
| CN(C)c1ccc(/C=C(\C#N)c2nc3ccccc3c(=O)[nH]2)cc1 | 0.131 µM (active) |
| Cc1ccc(COc2ccc(C)nc2[N+](=O)[O-])cc1 | 0.927 µM (active) |
| O=[N+]([O-])c1cccnc1NCCc1c[nH]c2ccccc12 | 4.14 µM (active) |
| Cc1nc2ccc(NC(=O)c3ccccc3)cc2s1 | 5.85 µM (active) |
| c1ccc(Nc2nc(-c3ccccc3)ns2)cc1 | 0.414 µM (active) |
| Cc1nc2ccc(NC(=O)c3cc(Cl)ccn3)cc2s1 | 0.369 µM (active) |
| COc1ccc(-c2cc3cc(OC)c(OC)cc3c(C)n2)cc1 | 7.36 µM (active) |
| Cc1nc2ccc(NC(=O)N(C)c3ccccc3)cc2s1 | 9.27 µM (active) |
| C/C(=N/NC(=O)c1ccoc1C)c1cccc(NC(=O)C2CC2)c1 | 1.65 µM (active) |
| O=C(Nc1cccnc1Cl)c1cc(-c2ccccc2O)on1 | 2.61 µM (active) |

| SMILES | Potency |
| --- | --- |
| Cc1ccc(/C=N\Nc2cn[nH]c(=O)c2Cl)cc1 | 14.7 µM (active) |
| COc1ccc2nc(-c3ccccc3)cc(OC)c2c1 | 14.7 µM (active) |
| COc1ccc(-c2nc(-c3cccc(C)c3)no2)cc1OC | 2.93 µM (active) |
| Cc1ccc(C2=NN(S(C)(=O)=O)C(c3ccc4c(c3)OCO4)C2)cc1 (stereo not given) | 0.521 µM (active) |
| C=CCC(CC(O)COCCC)C(=O)NNC(=S)Nc1ccccc1 (stereo not given) | 13.1 µM (active) |
| Cn1c(SCc2ccc(C#N)cc2Cl)nc2ccccc21 | 4.65 µM (active) |
| O=C(COc1ccc2c(c1)OCO2)Nc1ccccc1C(F)(F)F | 16.5 µM (active) |
| Cc1occc1C(=O)N/N=C/c1ccc(-c2ccccc2)cc1 | 0.147 µM (active) |
| O=C(Nc1cccnc1Cl)c1cc(-c2cccc(O)c2)on1 | 18.5 µM (active) |
| Cc1cccc(/C=N\Nc2cn[nH]c(=O)c2Cl)c1 | 18.5 µM (active) |
| Cc1ccc(/C=N/NC(=O)c2cccs2)s1 | 7.36 µM (active) |
| O=[N+]([O-])c1ccc2nc(SCc3cn4ccccc4n3)[nH]c2c1 | 18.5 µM (active) |
| CCNC(=S)/N=C(\N)Nc1nc(C)c2cc(C)ccc2n1 | 5.85 µM (active) |
| CCn1c(SCc2ccccc2Cl)nc2ccccc21 | 13.1 µM (active) |
| Cn1c(SCc2ccccc2Cl)nc2ccccc21 | 3.29 µM (active) |
| COc1ccc(NC(=O)c2ccccn2)cc1OC | 11.7 µM (active) |
| COc1ccc(NC(=O)c2coc3ccccc23)cc1OC | 9.27 µM (active) |
| O=[N+]([O-])c1cccnc1NCCNc1ncc(C(F)(F)F)cc1Cl | 2.93 µM (active) |
| CC(=O)Nc1nc(-c2ccc(Cl)cc2)ns1 | 1.85 µM (active) |
| CCOC(=O)c1cc(C(=O)Nc2cccc(C)c2)nn1C | 1.31 µM (active) |
| CCOC(=O)CCSc1nc(C)c2cc(OC)ccc2n1 | 8.26 µM (active) |
| CCOC(=O)c1cc(C(=O)Nc2ccccc2F)nn1C | 1.85 µM (active) |
| COc1ccc(CNc2ncccc2[N+](=O)[O-])cc1 | 18.5 µM (active) |
| CCOc1ncccc1C(=O)Nc1ccc2nc(C)sc2c1 | 8.26 µM (active) |
